# Laboratory results from the supplement of paper PMC8728848.
# The full list was thinned out, with the strongest signals kept by preference.
# B1: CFEM-PPm (Pichia pastoris), F2QPV1 (protein)
# chain: AVATPPACLLACAAEVVKESSDCDALNNIQCICENEGSAIHACLESTCPDGLSSTALQSFEDVCE
# What was measured:
# Experiment in all cases: glycan array binding signal (z-score within array); higher = stronger binding
# Settings in all cases: glycan notation: IUPAC condensed, linker removed
# [1] = target: Fuc(a1-2)Gal(b1-3)GlcNAc(b1-2)Man(a1-3)[Fuc(a1-2)Gal(b1-3)GlcNAc(b1-2)Man(a1-6)]Man(b1-4)GlcNAc(b1-4)GlcNAc
# How it was run: (§1)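 Negative Z-scores can be read as non-binding. The Z-score is calculated within each array and then averaged across arrays of one protein sequence at different concentrations or buffers and across linkers. Arrays, 3228 in all, were curated from the Consortium for Functional Glycomics database and kept only where the protein sequence was available.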
# [2] = target: Fuc(a1-2)Gal(b1-4)GlcNAc(b1-3)GalNAc
# How it was run: as §1
# [3] = target: Fuc(a1-2)[GalNAc(a1-3)]Gal(b1-4)[Fuc(a1-3)]GlcNAc(b1-3)GalNAc
# How it was run: as §1
# Fuc(a1-3)GlcNAc = target: Fuc(a1-3)GlcNAc
# How it was run: as §1
# Gal(a1-2)Gal = target: Gal(a1-2)Gal
# How it was run: as §1
# [4] = target: Gal(a1-3)Gal(b1-3)GlcNAc(b1-2)Man(a1-3)[Gal(a1-3)Gal(b1-3)GlcNAc(b1-2)Man(a1-6)]Man(b1-4)GlcNAc(b1-4)GlcNAc
# How it was run: as §1
# [5] = target: Gal(a1-3)Gal(b1-3)[Fuc(a1-4)]GlcNAc(b1-2)Man(a1-3)[Gal(a1-3)Gal(b1-3)[Fuc(a1-4)]GlcNAc(b1-2)Man(a1-6)]Man(b1-4)GlcNAc(b1-4)GlcNAc
# How it was run: as §1
# [6] = target: Gal(a1-3)Gal(b1-4)GlcNAc(b1-3)GalNAc
# How it was run: as §1
# [7] = target: Gal(a1-3)Gal(b1-4)[Fuc(a1-3)]GlcNAc
# How it was run: as §1
# Gal(b1-3)Gal = target: Gal(b1-3)Gal
# How it was run: as §1
# Gal(b1-3)Gal(b1-4)GlcNAc = target: Gal(b1-3)Gal(b1-4)GlcNAc
# How it was run: as §1
# Gal(b1-3)GalNAc = target: Gal(b1-3)GalNAc
# How it was run: as §1
# [8] = target: Gal(b1-3)GalNAc(a1-3)[Fuc(a1-2)]Gal(b1-4)Glc
# How it was run: as §1
# [9] = target: Gal(b1-3)GalNAc(a1-3)[Fuc(a1-2)]Gal(b1-4)GlcNAc
# How it was run: as §1
# Gal(b1-3)GalNAc(b1-3)Gal = target: Gal(b1-3)GalNAc(b1-3)Gal
# How it was run: as §1
# [10] = target: Gal(b1-3)GalNAc(b1-4)Gal(b1-4)Glc
# How it was run: as §1
# [11] = target: Gal(b1-3)GlcNAc(b1-2)[Gal(b1-3)GlcNAc(b1-6)]Man(a1-6)[Gal(b1-3)GlcNAc(b1-2)Man(a1-3)]Man(b1-4)GlcNAc(b1-4)GlcNAc
# How it was run: as §1
# [12] = target: Gal(b1-3)GlcNAc(b1-3)Gal(b1-4)GlcNAc(b1-2)Man(a1-3)[Gal(b1-3)GlcNAc(b1-3)Gal(b1-4)GlcNAc(b1-2)Man(a1-6)]Man(b1-4)GlcNAc(b1-4)GlcNAc
# How it was run: as §1
# [13] = target: Gal(b1-3)GlcNAc(b1-3)Gal(b1-4)GlcNAc(b1-6)[Gal(b1-3)GlcNAc(b1-3)]Gal(b1-4)Glc
# How it was run: as §1
# [14] = target: Gal(b1-3)GlcNAc(b1-6)Gal(b1-4)GlcNAc
# How it was run: as §1
# [15] = target: Gal(b1-3)[Fuc(a1-4)]GlcNAc(b1-3)Gal(b1-3)[Fuc(a1-4)]GlcNAc
# How it was run: as §1
# [16] = target: Gal(b1-3)[Neu5Ac(a2-6)]GalNAc
# How it was run: as §1
# Gal(b1-4)Glc = target: Gal(b1-4)Glc
# How it was run: as §1
# Gal(b1-4)GlcNAc = target: Gal(b1-4)GlcNAc
# How it was run: as §1
# [17] = target: Gal(b1-4)GlcNAc(b1-3)Gal(b1-4)GlcNAc(b1-2)Man(a1-3)[Gal(b1-4)GlcNAc(b1-3)Gal(b1-4)GlcNAc(b1-2)Man(a1-6)]Man(b1-4)GlcNAc(b1-4)GlcNAc
# How it was run: as §1
# [18] = target: Gal(b1-4)GlcNAc(b1-3)Gal(b1-4)GlcNAc(b1-2)Man(a1-3)[Gal(b1-4)GlcNAc(b1-3)Gal(b1-4)GlcNAc(b1-2)Man(a1-6)]Man(b1-4)GlcNAc(b1-4)[Fuc(a1-6)]GlcNAc
# How it was run: as §1
# [19] = target: Gal(b1-4)GlcNAc(b1-3)Gal(b1-4)GlcNAc(b1-3)Gal(b1-4)GlcNAc(b1-3)Gal(b1-4)GlcNAc(b1-2)Man(a1-3)[Gal(b1-4)GlcNAc(b1-3)Gal(b1-4)GlcNAc(b1-3)Gal(b1-4)GlcNAc(b1-3)Gal(b1-4)GlcNAc(b1-2)Man(a1-6)]Man(b1-4)GlcNAc(b1-4)GlcNAc
# How it was run: as §1
# [20] = target: Gal(b1-4)GlcNAc(b1-3)Gal(b1-4)GlcNAc(b1-3)Gal(b1-4)GlcNAc(b1-3)Gal(b1-4)GlcNAc(b1-3)Gal(b1-4)GlcNAc(b1-2)Man(a1-3)[Gal(b1-4)GlcNAc(b1-3)Gal(b1-4)GlcNAc(b1-3)Gal(b1-4)GlcNAc(b1-3)Gal(b1-4)GlcNAc(b1-3)Gal(b1-4)GlcNAc(b1-2)Man(a1-6)]Man(b1-4)GlcNAc(b1-4)[Fuc(a1-6)]GlcNAc
# How it was run: as §1
# [21] = target: Gal(b1-4)GlcNAc(b1-6)[Gal(b1-3)]GalNAc
# How it was run: as §1
# [22] = target: Gal3S(b1-3)[Fuc(a1-4)]GlcNAc
# How it was run: as §1
# GalNAc(a1-3)GalNAc = target: GalNAc(a1-3)GalNAc
# How it was run: as §1
# [23] = target: GalNAc(b1-4)GlcNAc(b1-2)Man(a1-3)[GalNAc(b1-4)GlcNAc(b1-2)Man(a1-6)]Man(b1-4)GlcNAc(b1-4)GlcNAc
# How it was run: as §1
# [24] = target: GalNAc(b1-4)GlcNAc(b1-3)GalNAc(b1-4)GlcNAc
# How it was run: as §1
# GlcA(b1-6)Gal = target: GlcA(b1-6)Gal
# How it was run: as §1
# [25] = target: GlcNAc(a1-4)Gal(b1-4)GlcNAc
# How it was run: as §1
# [26] = target: GlcNAc(b1-3)Gal(b1-4)GlcNAc
# How it was run: as §1
# [27] = target: GlcNAc(b1-3)Gal(b1-4)GlcNAc(b1-6)[Gal(b1-3)]GalNAc
# How it was run: as §1
# [28] = target: GlcNAc(b1-3)Gal(b1-4)GlcNAc(b1-6)[GlcNAc(b1-3)Gal(b1-3)]GalNAc
# How it was run: as §1
# [29] = target: GlcNAc(b1-3)Gal(b1-4)GlcNAc(b1-6)[GlcNAc(b1-3)]Gal(b1-4)GlcNAc
# How it was run: as §1
# [30] = target: Kdn(a2-3)Gal(b1-4)[Fuc(a1-3)]GlcNAc
# How it was run: as §1
# [31] = target: Neu5Ac(a2-3)Gal(b1-4)GlcNAc(b1-2)Man(a1-3)[Neu5Ac(a2-3)Gal(b1-4)GlcNAc(b1-2)Man(a1-6)]Man(b1-4)GlcNAc(b1-4)GlcNAc
# How it was run: as §1
# [32] = target: Neu5Ac(a2-3)Gal(b1-4)GlcNAc(b1-3)Gal(b1-3)GlcNAc
# How it was run: as §1
# [33] = target: Neu5Ac(a2-3)Gal(b1-4)GlcNAc(b1-3)Gal(b1-4)GlcNAc(b1-3)GalNAc
# How it was run: as §1
# [34] = target: Neu5Ac(a2-3)Gal(b1-4)GlcNAc(b1-3)Gal(b1-4)GlcNAc(b1-6)[Gal(b1-3)]GalNAc
# How it was run: as §1
# [35] = target: Neu5Ac(a2-6)Gal(b1-4)GlcNAc(b1-2)Man(a1-3)Man(b1-4)GlcNAc(b1-4)GlcNAc
# How it was run: as §1
# [36] = target: Neu5Ac(a2-6)Gal(b1-4)GlcNAc(b1-2)Man(a1-3)[Man(a1-6)]Man(b1-4)GlcNAc(b1-4)GlcNAc
# How it was run: as §1
# [37] = target: Neu5Ac(a2-6)Gal(b1-4)GlcNAc(b1-2)Man(a1-6)[Man(a1-3)]Man(b1-4)GlcNAc(b1-4)GlcNAc
# How it was run: as §1
# [38] = target: Neu5Ac(a2-6)Gal(b1-4)GlcNAc(b1-3)[Neu5Ac(a2-6)Gal(b1-4)GlcNAc(b1-6)]GalNAc
# How it was run: as §1
# [39] = target: Neu5Ac(a2-6)GlcNAc(b1-4)GlcNAc(b1-4)GlcNAc
# How it was run: as §1
# [40] = target: Neu5Ac(a2-8)Neu5Ac(a2-3)Gal(b1-3)GalNAc(b1-4)[Neu5Ac(a2-3)]Gal(b1-4)Glc
# How it was run: as §1
# [41] = target: Neu5Ac(a2-8)Neu5Ac(a2-8)Neu5Ac(a2-8)Neu5Ac(a2-3)[GalNAc(b1-4)]Gal(b1-4)Glc
# How it was run: as §1
# [42] = target: Neu5Gc(b2-6)Gal(b1-4)GlcNAc
# How it was run: as §1
binder,measurement,setting,value
B1,glycan array binding signal (z-score),[1],-0.289
same,glycan array binding signal (z-score),[2],1.77
same,glycan array binding signal (z-score),[3],3.4
same,glycan array binding signal (z-score),Fuc(a1-3)GlcNAc,-0.301
same,glycan array binding signal (z-score),Gal(a1-2)Gal,-0.447
same,glycan array binding signal (z-score),[4],0.425
same,glycan array binding signal (z-score),[5],-0.006
same,glycan array binding signal (z-score),[6],-0.284
same,glycan array binding signal (z-score),[7],-0.203
same,glycan array binding signal (z-score),Gal(b1-3)Gal,5.41
same,glycan array binding signal (z-score),Gal(b1-3)Gal(b1-4)GlcNAc,6.22
same,glycan array binding signal (z-score),Gal(b1-3)GalNAc,3.57
same,glycan array binding signal (z-score),[8],0.271
same,glycan array binding signal (z-score),[9],0.224
same,glycan array binding signal (z-score),Gal(b1-3)GalNAc(b1-3)Gal,5.7
same,glycan array binding signal (z-score),[10],14.7
same,glycan array binding signal (z-score),[11],-0.203
same,glycan array binding signal (z-score),[12],-0.305
same,glycan array binding signal (z-score),[13],-0.017
same,glycan array binding signal (z-score),[14],-0.102
same,glycan array binding signal (z-score),[15],-0.034
same,glycan array binding signal (z-score),[16],7.18
same,glycan array binding signal (z-score),Gal(b1-4)Glc,-0.356
same,glycan array binding signal (z-score),Gal(b1-4)GlcNAc,-0.105
same,glycan array binding signal (z-score),[17],1.53
same,glycan array binding signal (z-score),[18],-0.026
same,glycan array binding signal (z-score),[19],-0.09
same,glycan array binding signal (z-score),[20],-0.233
same,glycan array binding signal (z-score),[21],1.67
same,glycan array binding signal (z-score),[22],-0.262
same,glycan array binding signal (z-score),GalNAc(a1-3)GalNAc,-0.194
same,glycan array binding signal (z-score),[23],0.149
same,glycan array binding signal (z-score),[24],-0.226
same,glycan array binding signal (z-score),GlcA(b1-6)Gal,2.41
same,glycan array binding signal (z-score),[25],-0.205
same,glycan array binding signal (z-score),[26],0.308
same,glycan array binding signal (z-score),[27],0.543
same,glycan array binding signal (z-score),[28],-0.173
same,glycan array binding signal (z-score),[29],-0.353
same,glycan array binding signal (z-score),[30],0.034
same,glycan array binding signal (z-score),[31],-0.218
same,glycan array binding signal (z-score),[32],-0.197
same,glycan array binding signal (z-score),[33],-0.282
same,glycan array binding signal (z-score),[34],0.598
same,glycan array binding signal (z-score),[35],-0.215
same,glycan array binding signal (z-score),[36],-0.253
same,glycan array binding signal (z-score),[37],-0.345
same,glycan array binding signal (z-score),[38],0.043
same,glycan array binding signal (z-score),[39],-0.354
same,glycan array binding signal (z-score),[40],0.442
same,glycan array binding signal (z-score),[41],-0.319
same,glycan array binding signal (z-score),[42],-0.034
